HT1080NT lethal = kills 2HG-producing HT-1080-NT fibrosarcoma cells | HT-1080-NT fibrosarcoma viability, CellTiter-Glo ATP luminescence, 48 h | Potency, µM (doses to about 46.1 µM), inactives show at the top dose activity, negative = less viability, most hits filed as cytotoxic | 360,000 compounds, 1.6% hits;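 note: NT is the 2HG producing partner of a matched IDH1 knockdown line; potency is the fitted concentration of half-maximal effect; 0% = DMSO-treated cells and -100% = media-only wells without cells; nearly all actives have a fitted effect of over 55% in size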
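750 cells/well, RPMI + 5% FBS; 2 h settle, compound pin-transfer, 48 h at 37 degrees C. CellTiter-Glo 10 min RT, luminescence. Normalized to DMSO and media-only wells.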
TDP1 cell CPT = DT40-hTDP1 cell growth loss with CPT; chicken DT40 Tdp1-/-;hTDP1 cells + 20 nM CPT, ATP luminescence, 48 h; Potency, µM (top dose mostly 46.2 µM), without a hit: top-dose activity change, negative = growth inhibition, most hits filed as inhibitors; 420,000 compounds, 12% hits; AID 686979; note: potency is the fitted concentration of half-maximal effect; nearly all actives have a fitted effect of over 55% in size
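Chicken DT40 Tdp1-/- cells complemented with human TDP1, 400 cells/well, exposed to compounds plus 20 nM camptothecin for at least 48 h at 37 C; viability read as ATP content by CellTiter-Glo luminescence.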
TDP1 cell noCPT = qHTS for Inhibitors of human tyrosyl-DNA phosphodiesterase 1 (TDP1): qHTS in cells in absence of CPT. Potency, µM (highest dose often 46.2 µM), for inactives: at the highest dose activity change, negative = growth inhibition, actives largely listed as inhibitors. AID 686978, 2013. 420,000 compounds, 15% hits. DT40 Tdp1-/- hTDP1 cells, no CPT, ATP luminescence, 48 h; note: potency is the fitted concentration of half-maximal effect; nearly all actives have a fitted effect of over 55% in size
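Growth of hTDP1-complemented DT40 Tdp1-knockout cells is measured by ATP luminescence after at least 48 hr compound exposure at 37 °C, with DMSO substituting for the 20 nM CPT used in the parallel screen.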
HT1080 IDH1KD tx = toxicity to HT-1080 IDH1 knockdown cells (counter line); HT-1080 IDH1 knockdown viability, ATP luminescence, 48 h; Potency, µM (top dose mostly 46.1 µM), for inactives: at the top dose activity, negative = toxicity, most hits filed as cytotoxic; 360,000 compounds, 2% hits; AID 686971;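 note: potency is the fitted concentration of half-maximal effect; 0% = DMSO wells and -100% = cell-free medium wells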
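After a 2 h attachment period, IDH1KD HT-1080 cells took pin-transferred compound for 48 h at 37 °C; ATP-based luminescence after 10 min room-temperature reagent incubation reported viability.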
IL-1B inflam inh = inhibitors of inflammasome signaling (IL-1 beta secretion); THP-1 LPS/ATP IL-1B secretion, AlphaLISA, 16 h; active compounds read low; activity change, % at 57.5 µM; 360,000 compounds, 4.7% hits; AID 743279; in the data active = activity change below about -50%; inconclusive = mostly about -30% to -49%
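Secreted IL-1B measured by AlphaLISA bead assay after 16 h compound exposure of THP-1 cells; compounds (final up to 57.5 uM) added 1 h before LPS (250 ng/mL) and ATP (1.25 mM) stimulation; lower signal means less secretion.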
Starred values were filed as active, the others as inactive; [ ] = remark or other dose. An excerpt weighted towards active compounds, which were near 19% of everything screened. Unless noted, calls come from the whole dose curve; as a rule, active = well fitted curve in the direction sought with a large enough effect; inconclusive = small, poorly fitted or top-dose-only effect, or another doubt; inactive = no such curve, though single readings can be large; an effect the other way counts as inactive or inconclusive. Unless noted, % is set by controls: 0 for no effect and ±100 for the full control effect.

CCOc1ccc(-c2nc3c(C#N)c[nH]n3c2NC2CCCC2)cc1 was read as TDP1 cell CPT 10.3µM* and TDP1 cell noCPT 16.4µM*.
`COc1ccc(/C=N/NC(=O)c2nn(-c3ccc(C)c(C)c3)c(=O)c3ccccc23)cc1` gave HT1080NT lethal -9.3%, TDP1 cell CPT 9.2µM*, TDP1 cell noCPT 3.26µM*, HT1080 IDH1KD tx -10.0% and IL-1B inflam inh -18.0.
Screening O=C(COC(=O)C1CCCN1C(=O)C12CC3CC(CC(C3)C1)C2)c1ccc(Br)cc1 (stereo not given) returned HT1080NT lethal 4.5%, TDP1 cell CPT inconclusive, TDP1 cell noCPT inconclusive, HT1080 IDH1KD tx 18.2% and IL-1B inflam inh -11.0.
Screening CC(=O)c1cccc(S(=O)(=O)N2CCC(c3nc4ccccc4[nH]3)CC2)c1 returned HT1080NT lethal -2.8%, TDP1 cell CPT -21.0%, TDP1 cell noCPT -14.9%, HT1080 IDH1KD tx -3.4% and IL-1B inflam inh -8.0.
`O=[N+]([O-])c1cc(-c2nc(-c3ccncc3)no2)ccc1Cl` gave HT1080NT lethal -22.9%, TDP1 cell CPT 10.3µM*, TDP1 cell noCPT inconclusive, HT1080 IDH1KD tx -23.4% and IL-1B inflam inh -117.9*.
Screening CCCCN1C(=O)c2cccc3cc(O)cc(c23)C1=O returned HT1080NT lethal inconclusive, TDP1 cell CPT -7.8%, TDP1 cell noCPT inconclusive, HT1080 IDH1KD tx inconclusive and IL-1B inflam inh 35.9.
`Cc1ccc(C)n1-c1ccc(-c2nnc3n2CCCCC3)s1` gave HT1080NT lethal -23.8%, TDP1 cell CPT inconclusive, TDP1 cell noCPT -27.0%, HT1080 IDH1KD tx -10.1% and IL-1B inflam inh -12.5.
`COc1ccc(CN2CCC3(CCC(CNC(=O)c4ccco4)O3)CC2)c(OC)c1C` (stereo not given) gave TDP1 cell CPT -4.5%[9.04 µM] and TDP1 cell noCPT -28.2%.
Screening Cc1ccc(NC(=O)CCn2nc(C)c(S(=O)(=O)N3CCCCC3)c2C)cc1Cl returned TDP1 cell CPT inconclusive and TDP1 cell noCPT 16.4µM*.
Screening CCCOC(=O)c1ccc(Oc2cn[nH]c2-c2ccc(OC)cc2O)cc1 returned HT1080NT lethal 20.6µM*, TDP1 cell CPT 14.6µM*, TDP1 cell noCPT 20.6µM*, HT1080 IDH1KD tx 18.4µM* and IL-1B inflam inh -10.9.
For CCCCCCCCCCCCCC(=O)N[C@H](C)[C@@H](O)c1ccccc1 the results were TDP1 cell CPT 2.1%[4.12 µM] and TDP1 cell noCPT 7.4%[4.12 µM].
`CCCCOc1ccc(CSCCNC(=S)Nc2ccccc2)cc1` gave HT1080NT lethal -19.3%, TDP1 cell CPT 18.4µM*, TDP1 cell noCPT inconclusive, HT1080 IDH1KD tx inconclusive and IL-1B inflam inh -4.8.
CCc1ccccc1Nc1cc(C(=O)NC(C)c2ccccc2)c2ccccc2n1 (stereo not given) was read as TDP1 cell CPT 29.1µM* and TDP1 cell noCPT inconclusive.
For CCCCNC(=S)N/N=C/c1ccc(C)s1 the results were HT1080NT lethal 6.9%, TDP1 cell CPT inconclusive, TDP1 cell noCPT inconclusive, HT1080 IDH1KD tx 16.7% and IL-1B inflam inh 0.0.
For CC(=O)c1cccc(-c2cnc3c(NC=O)cc(-c4ccccc4F)cn23)c1 the results were HT1080NT lethal -24.3%, TDP1 cell CPT inconclusive, TDP1 cell noCPT inconclusive, HT1080 IDH1KD tx -22.7% and IL-1B inflam inh 156.6.
`C=CCC1(Cl)C(=O)C(Cl)=C(N2CCOCC2)C1(OC)OC` (stereo not given) gave HT1080NT lethal 24.3%, TDP1 cell CPT -1.3%, TDP1 cell noCPT 1.1%, HT1080 IDH1KD tx 15.2% and IL-1B inflam inh 5.6.
Screening O=C(O)c1ccc(-c2nc(-c3ccccc3)c(-c3cccs3)[nH]2)cc1 returned HT1080NT lethal 10.0%, TDP1 cell CPT 15.2%, TDP1 cell noCPT 11.1%, HT1080 IDH1KD tx 9.7% and IL-1B inflam inh 32.2.
For OC(c1cccc(CN2CCCCC2)c1)c1ncc(-c2cccc(C(F)(F)F)c2)[nH]1 (stereo not given) the results were HT1080NT lethal 20.6µM*, TDP1 cell CPT 14.6µM*, TDP1 cell noCPT 20.6µM*, HT1080 IDH1KD tx inconclusive and IL-1B inflam inh -9.6.
`COc1ccc(-c2[nH]c3ccccc3c2SCCNC(=O)c2ccccc2)cc1` gave HT1080NT lethal inconclusive, TDP1 cell CPT 13µM*, TDP1 cell noCPT 9.2µM*, HT1080 IDH1KD tx inconclusive and IL-1B inflam inh -1.2.
For COC(=O)CCN(C(=O)c1ccc(N2CCCCC2)c([N+](=O)[O-])c1)c1ccccn1 the results were HT1080NT lethal 5.3%, TDP1 cell CPT 4.0%, TDP1 cell noCPT inconclusive, HT1080 IDH1KD tx 0.8% and IL-1B inflam inh 7.4.
`CN(c1ccc(C(=O)Nc2ccccc2Sc2ccccc2)cc1)S(C)(=O)=O` gave HT1080NT lethal -13.7%, TDP1 cell CPT inconclusive, TDP1 cell noCPT 20.6µM*, HT1080 IDH1KD tx -18.8% and IL-1B inflam inh -9.4.
`COC(=O)c1cccc(-c2cc(Cl)c3c(c2)CC(CNC(=O)c2cccnc2)O3)c1` (stereo not given) gave TDP1 cell CPT 16.6%[9.04 µM] and TDP1 cell noCPT inconclusive.
O=C1O[C@@H](c2ccccc2)C[C@@H](O)C(=O)CCCCc2ccccc21 was read as HT1080NT lethal -0.1%, TDP1 cell CPT inconclusive, TDP1 cell noCPT inconclusive, HT1080 IDH1KD tx 3.7% and IL-1B inflam inh 17.6.
O=c1[nH]c(CSc2nnc(-c3ccccc3)n2-c2ccccc2)nc2ccccc12 was read as HT1080NT lethal -3.2%, TDP1 cell CPT -27.7%, TDP1 cell noCPT -13.7%, HT1080 IDH1KD tx -0.9% and IL-1B inflam inh 19.4.
COc1ccc(/C=C2\SC(=S)N(CCCC(=O)Nc3ccccn3)C2=O)cc1OC was read as HT1080NT lethal 0.6%, TDP1 cell CPT inconclusive, TDP1 cell noCPT 29.1µM*, HT1080 IDH1KD tx -3.6% and IL-1B inflam inh 3.2.
For COc1ccc2c(c1)sc(=NC(=O)CS(=O)(=O)c1ccc(F)cc1)n2C the results were HT1080NT lethal -1.0%, TDP1 cell CPT inconclusive, TDP1 cell noCPT 20.6µM*, HT1080 IDH1KD tx 0.6% and IL-1B inflam inh -8.0.
For C(=Cc1c[nH]c2ccccc12)c1ccc2ccccc2n1 the results were HT1080NT lethal 16.4µM*, TDP1 cell CPT inconclusive, TDP1 cell noCPT inconclusive, HT1080 IDH1KD tx 23.1µM* and IL-1B inflam inh -26.2.
For CCOC(=O)N1CCC(NC(=O)c2ccc3c(c2)N(Cc2ccccc2)CCS3)CC1 the results were HT1080NT lethal 11.7%, TDP1 cell CPT 18.4µM*, TDP1 cell noCPT 14.6µM*, HT1080 IDH1KD tx 1.8% and IL-1B inflam inh 32.5.
For COc1c(Br)cc(Br)cc1C(=O)Nc1ccccc1N1CCCC1 the results were HT1080NT lethal -0.7%, TDP1 cell CPT inconclusive, TDP1 cell noCPT inconclusive, HT1080 IDH1KD tx -12.3% and IL-1B inflam inh 7.9.
